Rows were chosen to be rich in hits. Some 19% of all compounds tested hit in one or more screens of this group.
TDP1 cell noCPT – qHTS for Inhibitors of human tyrosyl-DNA phosphodiesterase 1 (TDP1): qHTS in cells in absence of CPT; DT40 Tdp1-/- hTDP1 cells, no CPT, ATP luminescence, 48 h; Potency, µM (top dose mostly 46.2 µM), for inactives: top-dose activity change, negative = growth inhibition, hits mostly inhibitors; hit rate 15% among 420,000; further: potency means the concentration at half of the fitted maximal effect; on the % scale 0 is the no-effect control and ±100 the full control effect; nearly all actives have a fitted effect of over 55% in size
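Camptothecin absent (DMSO only). Human TDP1-complemented DT40 knockout cells, 400 cells/well, 37 °C for minimum 48 hr; ATP measured via CellTiter-Glo, 30 min dark incubation, luminescence.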
SW480 rereplic – A quantitative high throughput screen for small molecules that induce DNA re-replication in SW480 colon adenocarcinoma cells. SW480 DNA re-replication, Hoechst DNA content imaging, 48 h. Potency, µM (highest dose often 46.1 µM), without a hit: at the top dose re-replication activation, usual class: activators. hit rate 1.8% among 340,000. AID 624297, 2012; further: potency means the concentration at half of the fitted maximal effect; % of control where 0% means no effect; nearly all actives have a fitted effect of over 55% in size
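Image-based read-out: total Hoechst fluorescence of nuclei (405 nm excitation, 500-530 nm emission), with hits raising the fraction of high-intensity nuclei. SW480 colon cells incubated 48 hr with compounds at 37 C.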
MCF10A rereplic – A quantitative high throughput screen for small molecules that induce DNA re-replication in MCF 10a normal breast cells. MCF 10A DNA re-replication, Hoechst nuclear intensity, 48 h. Potency, µM (top dose mostly 46.1 µM), for the others: top-dose activity, positive = re-replication, most hits filed as activators. hit rate 2.9% among 350,000. AID 624296, 2012; further: potency means the concentration at half of the fitted maximal effect; % of control where 0% means no effect; nearly all actives have a fitted effect of over 50% in size
IL1B secr inh – qHTS for Inhibitors of Inflammasome Signaling: IL-1-beta AlphaLISA Primary Screen; hit rate 4.7% among 360,000; THP-1 LPS/ATP IL-1B secretion, AlphaLISA, 16 h; stronger effect = lower value; activity change, % at 57.5 µM; in the data active means activity change below about -50%; inconclusive means mostly about -30% to -49%; further: on the % scale 0 is the no-effect control and ±100 the full control effect
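THP-1 cells pretreated 1 hr with compounds (up to 57.5 uM final), then stimulated with LPS (250 ng/mL final) plus ATP (1.25 mM final); secreted IL-1B measured by AlphaLISA after 16 hr, decreased signal indicating inhibition.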
BCR signal inh – qHTS Assay to Find Inhibitors of Chronic Active B-Cell Receptor Signaling; Potency, µM (top dose mostly 46.1 µM), inactives show at the top dose activity change, negative = inhibition, usual class: inhibitors; AID 493014, 2011; hit rate 0.05% among 340,000; ABC-DLBCL IkBa-CBG/CBR reporter, luminescence ratio, 4 h; active means well fitted inhibition curve with a large enough effect in the signal ratio, with a control signal flat, not every such curve was filed as active; inconclusive means small, poorly fitted or top-dose-only effect, or effect the other way, or a change in a side signal; the % refers to the signal ratio;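 further: potency means the concentration at half of the fitted maximal effect; plate controls were basal doxycycline-induced cells for no effect and cells given 10 µM MG132 for full effect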
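Cell line TMD8 (human ABC DLBCL), stably expressing tet-inducible CBG68-IkBa fusion and CBR; IMDM/0.5% FBS; cpd up to 46 uM; dox induction, 4 h, 37C/5% CO2; dual luminescence; green/red ratio; MG132 control.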
TDP1 cell CPT – qHTS for Inhibitors of human tyrosyl-DNA phosphodiesterase 1 (TDP1): qHTS in cells in presence of CPT | chicken DT40 Tdp1-/-;hTDP1 cells + 20 nM CPT, ATP luminescence, 48 h | Potency, µM (doses to about 46.2 µM), without a hit: at the highest dose activity change, negative = growth inhibition, hits mostly inhibitors | hit rate 12% among 420,000; further: potency means the concentration at half of the fitted maximal effect; on the % scale 0 is the no-effect control and ±100 the full control effect; nearly all actives have a fitted effect of over 55% in size
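Cell growth measured by CellTiter-Glo luminescence after a minimum 48 h, 37 C compound exposure with 20 nM CPT in Tdp1-knockout DT40 cells stably expressing hTDP1, seeded 400/well; qHTS titration format.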
* = called active by the depositor; ? = inconclusive; . = no result given; [ ] = remark or other dose. Unless noted, the call rests on the fitted dose curve; in most records, active means well fitted curve in the direction sought with a large enough effect; inconclusive means small, poorly fitted or top-dose-only effect, or another doubt; inactive means no such curve, though single readings can be large; an effect the other way counts as inactive or inconclusive.

SMILES	TDP1 cell noCPT	SW480 rereplic	MCF10A rereplic	IL1B secr inh	BCR signal inh	TDP1 cell CPT
CNC(C)C#Cc1ccc2oc3cc(C)c(C)cc3c(=O)c2c1 (configuration not stated)	15µM*	?	?	-64*	.	?
C=CCN1CCC2(C)c3cc(O)ccc3C[C@H]1[C@H]2C	-16%	.	.	.	.	1%
O=C(CCN1CCOCC1)Nc1ccc(Br)cc1C(=O)c1ccccc1	?	-3%	?	0	?	?
C(=C\c1ccccc1)/CN1CCN(CCOC(c2ccccc2)c2ccccc2)CC1	4.6µM*	.	.	.	.	3.7µM*
Cc1cccc(N2CCN(Cc3ccc4c(c3)OCO4)CC2)c1C	?	3%	?	11	4%	?
OCC1OC(O)CC(O)C1O (configuration not stated)	-4%	-7%	?	8	.	3%
CC(C)OCCCNC(=O)c1c(N)n(Cc2cccs2)c2nc3ccccc3nc12	18µM*	3.7µM*	1.8µM*	-63*	?	?
O[C@H]1C2CCC1C(N1CCCCC1)CC2 (some centres not stated)	4%	-1%	9%	-6	-6%	11%
CCOC(=O)C1=C(C)OC(N)=C(C#N)C12C(=O)N(C)c1ccccc12 (configuration not stated)	-8%	1%	-2%	17	-9%	6%
Cc1cccc(-n2c(-c3ccc([N+](=O)[O-])cc3)nc3ccccc3c2=O)c1	8.2µM*	-12%	5%	24	9%	?
C=Cc1cc(OC)c2c(c1)c(=O)oc1c2cc(OC)c2c(O)ccc(C3OC(C)C(O)C(C)(O)C3O)c21 (configuration not stated)	0.21µM*	8.2µM*	3.7µM*	-100*	.	0.16µM*
COC(=O)C1=C(c2ccc(F)cc2OCc2ccccc2)C[C@@H]2CC[C@H]1N2C(=O)NCCCc1ccccc1	?	11%	?	-11	6%	26µM*
O=P(Nc1ccccc1)(Nc1ccccc1)Oc1cccc(Cl)c1	?	-2%	11%	-12	-9%	?
CNC(=O)Nc1ccc(C(=O)N/N=C\C23CC[C@@H](O)CC2(O)CC[C@@H]2[C@@H]3CCC3(C)C(C4=CC(=O)OC4)CCC23O)cc1 (some centres not stated)	22%	-4%	14%	30	-11%	-11%
CCCC1CCCCC12C(=O)NC(=O)NC2=O (configuration not stated)	?	0%	18%	25	.	?
CCOc1ccc(S(=O)(=O)N(C)c2ccc(OCC(=O)N3c4ccc(C)cc4C4CN(C)CCC43)cc2)cc1 (configuration not stated)	?	4%	?	-50*	-16%	?
O=C1C[C@@H]2OCC=C3CN4CC[C@]56c7ccccc7N1[C@@H]5[C@@H]2[C@H]3C[C@H]46 (tested in a mixture with another compound)	.	-8%	.	.	.	.
C[C@]12CC[C@H]3C(CCC4(O)CC(O)CC[C@]34C=O)C1=CC[C@H]2c1ccc(=O)oc1 (some centres not stated)	-30%	?	20%	?	13%	-3%
CC12CCC3C(=CCc4cc(O)ccc43)C1CCC2=O (configuration not stated)	-34%	.	.	.	.	?
COc1ccc(-n2nnnc2C(CCSC)N2CCC3(CC2)C(=O)NCN3c2ccccc2)cc1 (configuration not stated)	?	.	.	-16	.	?
O=C1NC(=O)C2(Cc3ccccc3N3CCCC32)C(=O)N1c1ccccc1 (configuration not stated)	-11%	-5%	0%	61	-1%	0%
COc1ccccc1OCCCn1cc(C(=O)c2ccco2)c2ccccc21	?	1%	?	?	?	18µM*
C=C[C@H]1CN2CCC1C[C@@H]2C(O)c1ccnc2ccccc12 (some centres not stated)	-1%	.	.	.	.	-3%
CN1c2ccc([N+](=O)[O-])cc2CC2(C(=O)NC(=O)N(c3ccc(Br)cc3)C2=O)C1c1ccccc1 (configuration not stated)	18µM*	1%	0%	-23	6%	18µM*
Cn1c(O)c(/C=N/Nc2ccccc2)c(=O)n(C)c1=O	-7%	-18%	6.5µM*	-14	-9%	22%
SMILES	TDP1 cell noCPT	SW480 rereplic	MCF10A rereplic	IL1B secr inh	BCR signal inh	TDP1 cell CPT
CCC(C)n1c(O)c(C=Nc2cccc(C(F)(F)F)c2)c(=O)[nH]c1=S (configuration not stated)	4%	-2%	6%	5	1%	-24%
O=C(Nc1ccc(F)cc1)OC1CN2CCC1CC2 (configuration not stated)	-16%	11%	8.2µM*	-5	7%	-8%
Oc1ccc2[nH]cc(CCCCN3CC=C(c4ccccc4)CC3)c2c1	17µM*	1%	-2%	.	.	27µM*
CCC(=Nc1ccc2c(c1)CCC2)c1c(O)n(-c2ccc(OC)cc2)c(=O)[nH]c1=O	15µM*	9%	7%	18	?	21µM*
COc1ccc(/C=C2\C(=O)NC(=S)N(C)C2=O)cc1C	-2%	4%	11%	-1	11%	2%
COc1ccc(CNC(=O)Cn2c(SCC(=O)Nc3ccc(C)c(C)c3)nc3ccccc32)cc1	4.6µM*	.	.	.	.	?
COc1ccc(-c2csc(NC(=O)COC(=O)Cc3ccccc3)n2)cc1OC	.	.	.	.	-10%	.
Cc1ccc(C(=O)N2CCCC(CCC(=O)N3CCN(c4ccccn4)CC3)C2)s1 (configuration not stated)	?	?	-1%	-17	?	?
CN1/C(=C\C=C2C(=O)NC(=O)NC2=O)C(C)(C)c2ccccc21	-28%	8%	12%	-8	-2%	?
C=C(C)[C@H]1O[C@H]2CC[C@@]3(C)[C@@](O)(CC[C@H]4[C@@H]5OC(C)(C)[C@H]6C[C@@H]7C(=C)Cc8c(Cl)cc9[nH]c(c5c9c8[C@@]76O)[C@@]43C)[C@]23O[C@@H]3[C@H]1O	12µM*	.	.	.	.	?
CC(C)(C)c1ccc(CSc2cnn(C(C)(C)C)c(=O)c2Cl)cc1	0.033µM*	1%	4%	45	5%	0.16µM*
COc1cc(OC)c(OC)cc1CCC(C)NCCC(c1ccccc1)c1ccccc1 (configuration not stated)	5.8µM*	7%	?	-65*	?	6.5µM*
Cc1cc(S(=O)(=O)NC(C)C)ccc1OCC(=O)N1CCN(Cc2ccc3c(c2)OCO3)CC1	?	-2%	-1%	-9	-2%	16µM*
COc1ccc(-n2ncc(C(=O)N3CCN(c4cc(C)ccc4C)CC3)c2C2CCN(C(=O)OC(C)(C)C)CC2)cc1	15µM*	.	.	.	.	21µM*
Cc1cccc(-n2c(CC3C(=O)Nc4ccc(C)cc43)nc3ccccc3c2=O)c1 (configuration not stated)	21µM*	.	.	.	.	?
CCC(=NCc1cccnc1)c1c(O)n(C2CCCCC2)c(=O)[nH]c1=O	?	-4%	8%	-12	4%	?

Screening data from PubChem.
